In PubChem BioAssay:
Where “and” joins values, the source holds several entries; their conditions need not be identical. Identical values can stand only once. Calls of active or inactive are those of the source.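 The calls were made as follows, unless noted: active = inhibition at or above 50% relative to wild type and mutant plate controls; inactive = inhibition below 50%.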

What was measured:
[1] = inhibitors of TNFa-induced NFkB p65 translocation, primary screen, imaging, HUVEC, MLSMR starter and 10KST1 sets (AID 438;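 active = inhibition above 20% together with a positive visual image hit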;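 also: compound added about 3h40 before a 20 min TNFalpha stimulation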;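 as to inhibition: signal is the nuclear over cytoplasmic p65 intensity ratio per well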); conditions: HUVEC TNFa-induced p65 nuclear translocation; cell count: measured here: nuclei count (cytotoxicity indicator), at 2.08 µM; inhibition: at 2 µM, stronger effect = higher value, 0% TNFa-plus-vehicle, 100% no-TNFa wells
[2] = reduction of polyQ htt aggregates in cells – imaging, exon1htt(103Q)mCFP cells, high-content imaging, primary screen (AID 483;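 active = visual image review flags a hit and inhibition of aggregation exceeds 20%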;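 also: compound exposure lasted 3 days before fixation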;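 as to nuclei count: percent of the per-plate median nuclei count of sample wells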); conditions: exon1htt(103Q)mCFP cell line, aggregate imaging, at 2 µM; inhibition of aggregation: stronger effect = higher value; nuclei count: measured here: cell count, toxicity
[3] = endothelial E-selectin expression blockers – imaging, HUVEC, immunofluorescence, MLSMR starter and 10KST1 sets, primary screen (AID 487;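 active = visually confirmed hit in the image check and inhibition above 20%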;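 as to inhibition: signal is fraction of cell area covered by stained E-selectin grains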;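 as to nuclei count: 100% = median nuclei count of all wells on the same plate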); conditions: HUVEC TNFalpha-induced E-selectin immunofluorescence imaging, at 2 µM; inhibition: stronger effect = higher value; nuclei count: measured here: cell number, toxicity
[4] = Primary imaging screen for DUSP6 inhibitors that restore phospho-Erk in transfected HeLa cells, chemical complementation (AID 609;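 active = compounds giving at least 50% inhibition in the cell-based MKP-3 phosphatase rescue imaging test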;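 as to inhibition: phospho-Erk level distribution per well compared with pooled transfected vehicle control wells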); conditions: HeLa MKP-3 transfected, phospho-Erk imaging KS statistic, at 10 µM, cells stimulated with TPA for 15 min
[5] = biological target: Dual specificity protein phosphatase 6 (Homo sapiens) (UniProt Q16828); assay: as above; conditions: HeLa MKP-3 transfected, phospho-Erk imaging KS statistic; at 10 µM; stronger effect = higher value; cells stimulated with TPA for 15 min
Dual specificity protein phosphatase 6 (Homo sapiens), sequence (Q16828 whole entry, looked up): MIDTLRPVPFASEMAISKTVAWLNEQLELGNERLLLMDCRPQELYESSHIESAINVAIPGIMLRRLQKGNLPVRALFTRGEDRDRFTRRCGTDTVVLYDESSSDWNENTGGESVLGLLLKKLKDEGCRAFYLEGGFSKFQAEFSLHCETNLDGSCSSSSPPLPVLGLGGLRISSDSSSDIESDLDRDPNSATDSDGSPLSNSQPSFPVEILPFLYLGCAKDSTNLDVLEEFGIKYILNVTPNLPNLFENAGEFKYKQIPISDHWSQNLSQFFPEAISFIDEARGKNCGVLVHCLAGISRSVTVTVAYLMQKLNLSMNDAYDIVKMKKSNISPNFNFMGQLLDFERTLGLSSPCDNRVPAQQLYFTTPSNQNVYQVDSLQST

[6] = biological target: Voltage-gated potassium channel subunit beta-2 (Rattus norvegicus) (UniProt P62483); assay: inhibitors of rat Kvbeta2 reductase activity – biochemical, NADPH fluorescence, primary screen (AID 622;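 active = fluorescence slope higher than the sample average by over 3 SD, cut at about -0.22 in these data, passing the limit was not always enough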;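 also: slope of raw intensity against log time taken from 70 to 1610 s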); conditions: recombinant KvBeta, 4-cyanobenzaldehyde reduction, at 10 µM, stronger effect = higher value
Voltage-gated potassium channel subunit beta-2 (Rattus norvegicus), sequence (P62483 whole entry, looked up): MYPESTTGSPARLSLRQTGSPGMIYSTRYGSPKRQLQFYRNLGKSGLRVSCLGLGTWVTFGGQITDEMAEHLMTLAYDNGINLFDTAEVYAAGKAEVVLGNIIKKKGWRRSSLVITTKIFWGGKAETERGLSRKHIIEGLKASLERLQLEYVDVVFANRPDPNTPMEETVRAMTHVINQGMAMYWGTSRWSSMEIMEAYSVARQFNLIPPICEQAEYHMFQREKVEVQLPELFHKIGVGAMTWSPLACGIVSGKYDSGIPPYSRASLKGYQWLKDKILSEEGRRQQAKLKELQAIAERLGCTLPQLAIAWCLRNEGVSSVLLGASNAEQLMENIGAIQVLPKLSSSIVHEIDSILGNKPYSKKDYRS

[7] = biological target: Voltage-gated potassium channel subunit beta-2 (Rattus norvegicus) (UniProt P62483); assay: enhancers of rat Kvbeta2 NADPH turnover – biochemical, NADPH fluorescence, primary screen (AID 623;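 active = NADPH fluorescence slope more negative than the mean of all samples by about 3 SD, 99.7% confidence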;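 also: fluorescence intensity change per second fitted from 20 to 320 s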); conditions: Recombinant KvBeta, NADPH fluorescence decrease slope, 10 min; at 10 µM; stronger effect = lower value
[8] = biological target: Alpha-2C adrenergic receptor (Homo sapiens) (UniProt P18825); assay: compounds altering alpha2C-coupled GIRK flux – cell-based, HEK293 alpha2C/GIRK1/2, thallium flux, primary screen (AID 624;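 active = fluorescence slope after compound addition differing from the mean of all screened samples at 99.7% confidence, in either direction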;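 also: slope of fluorescence ratio to pre-addition baseline per second over 15 to 24 s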); conditions: thallium flux BTC fluorescence, at 10 µM, actives lie on both sides
Alpha-2C adrenergic receptor (Homo sapiens), sequence (P18825 whole entry, looked up): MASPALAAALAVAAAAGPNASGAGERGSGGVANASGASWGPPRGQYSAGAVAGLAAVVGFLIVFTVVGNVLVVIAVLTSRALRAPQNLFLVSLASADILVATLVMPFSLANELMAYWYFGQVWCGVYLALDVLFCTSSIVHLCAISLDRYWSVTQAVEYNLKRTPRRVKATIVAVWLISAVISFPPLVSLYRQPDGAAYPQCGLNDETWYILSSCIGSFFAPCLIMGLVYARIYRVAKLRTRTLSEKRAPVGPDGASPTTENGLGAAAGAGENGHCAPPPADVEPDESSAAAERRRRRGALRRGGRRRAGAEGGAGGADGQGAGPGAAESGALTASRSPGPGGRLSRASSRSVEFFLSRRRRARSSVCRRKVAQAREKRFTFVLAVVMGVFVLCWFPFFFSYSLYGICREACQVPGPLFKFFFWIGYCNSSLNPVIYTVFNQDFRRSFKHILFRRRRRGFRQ

[9] = inhibitors of larval lipid processing in zebrafish, primary screen, whole organism, PED6 fluorescence, gall bladder and intestine (AID 686;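 active = a full or partial loss of lipid-probe fluorescence in the fish gall bladder, intestine or both, judged by eye; inactive = no fluorescence loss, or compound toxic to the fish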;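 also: larvae 5 to 7 days old with five fish per well; signal comes from phospholipase A2 cleavage of quenched PED6 carried via bile; overnight exposure to compound and PED6 before scoring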); conditions: Zebrafish larvae PED6 lipid processing, fluorescence scoring; screened at 20 µM (by protocol)
[10] = loss of swimming-algae plug formation – whole organism, Chlamydomonas reinhardtii, WT vs cilia-less mutant, absorbance, 96-well, primary screen (AID 463189); conditions: Chlamydomonas reinhardtii gravitaxis, OD600 absorbance, 2 days; at 10 µM; stronger effect = higher value;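 also: 0% = wild type cc124 cells in DMSO and 100% = ciliumless bld1 mutant cells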
[11] = blockers of RIG-like receptor reporter activation – cell-based, Sendai virus stimulus, luciferase, 10K MLSCN set, TLR/RLR signaling modifier project, primary screen (AID 602276;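 active = inhibition at or above 50% at 10 µM; inactive = inhibition below 50%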;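 also: firefly luciferase from ISG56 promoter only with Renilla not read in this screen; 0% = Sendai virus plus DMSO and 100% = medium plus DMSO without virus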); conditions: HEK293 RL24 IRF3 luciferase reporter, at 10 µM, stronger effect = higher value
[12] = TLR3 IRF3 reporter activation blockers – cell-based, poly I:C stimulus, luciferase, 10K MLSCN set, primary screen (AID 602277;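 active = inhibition of the reporter signal at or above 50%; inactive = inhibition below 50%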); conditions: HEK293-TLR3 RL24 IRF3 luciferase reporter, at 10 µM, stronger effect = higher value
[13] = measured here: cell density z-score
[14] = measured here: nuclear c-Myc green intensity z-score
[15] = measured here: nuclear pErk red intensity z-score, stronger effect = higher value

## CCCNC(=O)NS(=O)(=O)c1ccc(Cl)cc1
[1]
  cell count: 639
  inhibition: -5.9% (inactive)
[2]
  inhibition of aggregation: 14.1% (inactive)
  nuclei count: 84.6%
[3]
  inhibition: -56.7% (inactive)
  nuclei count: 120%
[4]; [13]
  z-score: -0.235
[4]; [14]
  z-score: 0.988
[4]; [15]
  z-score: 1.2
[5]
  inhibition: -0.493% (inactive)
[6]
  fluorescence slope: -0.477 (inactive)
[7]
  NADPH fluorescence slope: -1.5e-05 (inactive)
[8]
  slope: 0.00564 (inactive)
[9]
  outcome: inactive
[10]
  inhibition: -16% (inactive) and -6.85% (inactive)
[11]
  inhibition: -0.0514% (inactive)
[12]
  inhibition: 14.7% (inactive)

## CCCCCCCCNC(C)C(O)c1ccc(SC(C)C)cc1 (stereo not given)
[1]
  cell count: 561
  inhibition: -16% (inactive)
[2]
  inhibition of aggregation: -10.4% (inactive)
  nuclei count: 105%
[3]
  inhibition: -40.8% (inactive)
  nuclei count: 112%
[4]; [13]
  z-score: 1.06
[4]; [14]
  z-score: -0.321
[4]; [15]
  z-score: -0.268
[5]
  inhibition: 25.1% (inactive)
[6]
  fluorescence slope: -0.477 (inactive)
[7]
  NADPH fluorescence slope: -6.9e-05 (inactive)
[8]
  slope: 0.00365 (inactive)
[9]
  outcome: inactive
[10]
  inhibition: 151% (active)
[11]
  inhibition: 19.5% (inactive)
[12]
  inhibition: -3.66% (inactive)

## CSc1ccccc1NC(=O)c1c(Br)cnn1C
[1]
  cell count: 559
  inhibition: -4.3% (inactive)
[2]
  inhibition of aggregation: 33.5% (active)
  nuclei count: 58.2%
[3]
  inhibition: 26.1% (inactive)
  nuclei count: 130%
[4]; [13]
  z-score: -0.962
[4]; [14]
  z-score: -0.8
[4]; [15]
  z-score: 0.479
[5]
  inhibition: -2.47% (inactive)
[6]
  fluorescence slope: -0.453 (inactive)
[7]
  NADPH fluorescence slope: -5.8e-06 (inactive)
[8]
  slope: 0.00569 (inactive)
[9]
  outcome: inactive
[10]
  inhibition: 4.29% (inactive)
[11]
  inhibition: 5.4% (inactive)
[12]
  inhibition: 4.72% (inactive)

## NC(N)=NC(N)=NCCc1ccccc1
[1]
  cell count: 589
  inhibition: -4.3% (inactive)
[2]
  inhibition of aggregation: -8.6% (inactive)
  nuclei count: 93.2%
[3]
  inhibition: -58.8% (inactive)
  nuclei count: 108%
[4]; [13]
  z-score: -1
[4]; [14]
  z-score: -0.445
[4]; [15]
  z-score: -0.339
[5]
  inhibition: -2.46% (inactive)
[6]
  fluorescence slope: -0.439 (inactive)
[7]
  NADPH fluorescence slope: -1.7e-05 (inactive)
[8]
  slope: 0.004 (inactive)
[9]
  outcome: inactive
[10]
  inhibition: -5.62% (inactive)
[11]
  inhibition: 10.9% (inactive)
[12]
  inhibition: 30.4% (inactive)

## O=C(O)CC1SC(=Nc2cccc(C(F)(F)F)c2)NC1=O (stereo not given)
[1]
  cell count: 447
  inhibition: -2.2% (inactive)
[2]
  inhibition of aggregation: 3.4% (inactive)
  nuclei count: 95.3%
[3]
  inhibition: -42.6% (inactive)
  nuclei count: 105%
[4]; [13]
  z-score: -0.141
[4]; [14]
  z-score: 1.56
[4]; [15]
  z-score: 0.654
[5]
  inhibition: 3.42% (inactive)
[6]
  fluorescence slope: -0.448 (inactive)
[7]
  NADPH fluorescence slope: 1.4e-05 (inactive)
[8]
  slope: 0.0048 (inactive)
[9]
  outcome: inactive
[10]
  inhibition: 34.2% (inactive)
[11]
  inhibition: 19.6% (inactive)
[12]
  inhibition: 19.9% (inactive)

## CCC(CC)C1C(C#N)=C(N)Oc2n[nH]c(C)c21 (stereo not given)
[1]
  cell count: 565
  inhibition: -2.9% (inactive)
[2]
  inhibition of aggregation: -28.3% (inactive)
  nuclei count: 102%
[3]
  inhibition: -21.1% (inactive)
  nuclei count: 112%
[4]; [13]
  z-score: -1.42
[4]; [14]
  z-score: -0.486
[4]; [15]
  z-score: 0.51
[5]
  inhibition: 5.57% (inactive)
[6]
  fluorescence slope: -0.492 (inactive)
[7]
  NADPH fluorescence slope: -0.000106 (inactive)
[8]
  slope: 0.00492 (inactive)
[9]
  outcome: inactive
[10]
  inhibition: -5.48% (inactive)
[11]
  inhibition: 41.8% (inactive)
[12]
  inhibition: 50% (inactive)

## N=c1c(C(=O)NCc2ccccc2)cc2c(=O)n3ccccc3nc2n1Cc1ccco1
[1]
  cell count: 365
  inhibition: -3.1% (inactive)
[2]
  inhibition of aggregation: -10% (inactive)
  nuclei count: 91.6%
[3]
  inhibition: -250% (inactive)
  nuclei count: 133%
[4]; [13]
  z-score: 0.674
[4]; [14]
  z-score: 0.212
[4]; [15]
  z-score: -1.53
[5]
  inhibition: 9.39% (inactive)
[6]
  fluorescence slope: -0.375 (inactive)
[7]
  NADPH fluorescence slope: -4.7e-05 (inactive)
[8]
  slope: 0.00267 (inactive)
[9]
  outcome: inactive
[10]
  inhibition: -4.74% (inactive)
[11]
  inhibition: -0.117% (inactive)
[12]
  inhibition: 19.6% (inactive)

## CN1CCCN(C(c2ccccc2)c2ccc(Cl)cc2)CC1 (stereo not given)
[1]
  cell count: 564
  inhibition: 5.7% (inactive)
[2]
  inhibition of aggregation: -11.5% (inactive)
  nuclei count: 103%
[3]
  inhibition: -6.3% (inactive)
  nuclei count: 120%
[4]; [13]
  z-score: 0.561
[4]; [14]
  z-score: -0.226
[4]; [15]
  z-score: 0.2
[5]
  inhibition: -5.24% (inactive)
[6]
  fluorescence slope: -0.519 (inactive)
[7]
  NADPH fluorescence slope: -1.7e-06 (inactive)
[8]
  slope: 0.00369 (inactive)
[9]
  outcome: inactive
[10]
  inhibition: 43% (inactive)
[11]
  inhibition: -26.9% (inactive)
[12]
  inhibition: 68.6% (active)

## CC(=O)OCC(=O)[C@@]1(O)[C@H](C)C[C@H]2[C@@H]3CCC4=CC(=O)C=C[C@]4(C)[C@@]3(F)[C@@H](O)C[C@@]21C
[1]
  cell count: 499
  inhibition: -5.8% (inactive)
[2]
  inhibition of aggregation: 0.4% (inactive)
  nuclei count: 45.5%
[3]
  inhibition: -54.1% (inactive)
  nuclei count: 112%
[4]; [13]
  z-score: -0.698
[4]; [14]
  z-score: 0.622
[4]; [15]
  z-score: -0.569
[5]
  inhibition: -4.44% (inactive)
[6]
  fluorescence slope: -0.495 (inactive)
[7]
  NADPH fluorescence slope: -3.4e-05 (inactive)
[8]
  slope: 0.00493 (inactive)
[9]
  outcome: inactive
[10]
  inhibition: 26.6% (inactive)
[11]
  inhibition: 14.1% (inactive)
[12]
  inhibition: 31.9% (inactive)

## CCCN(CCC)C(=O)C(CCC(=O)O)NC(=O)c1ccccc1 (stereo not given)
[1]
  cell count: 589
  inhibition: -1.1% (inactive)
[2]
  inhibition of aggregation: 11.8% (inactive)
  nuclei count: 92.5%
[3]
  inhibition: -37.3% (inactive)
  nuclei count: 118%
[4]; [13]
  z-score: -1.75
[4]; [14]
  z-score: 0.853
[4]; [15]
  z-score: -0.876
[5]
  inhibition: 5.79% (inactive)
[6]
  fluorescence slope: -0.461 (inactive)
[7]
  NADPH fluorescence slope: -3.2e-05 (inactive)
[8]
  slope: 0.00459 (inactive)
[9]
  outcome: inactive
[10]
  inhibition: 5.36% (inactive) and -10.6% (inactive)
[11]
  inhibition: 11.3% (inactive)
[12]
  inhibition: 28% (inactive)
